Twelve compounds from PubChem BioAssay can be followed below.

Assay [1] relates to Human papillomavirus type 1a protein E7 (residues 44-93). Nature of the assay: HPV1a E7 fragment binders on microarrays, primary screen, biochemical, small-molecule microarray, residues 44-93, 635 nm fluorescence (AID 1108).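 Further: E7 fragment applied at 1 µg/mL in TBST for 1 h at 4 C; score combines spot fluorescence with its signal to noise ratio.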 Particulars: small-molecule microarray binding, fluorescence 635 nm; higher = more signal.
Assay [2] can be described thus: modulators of HCV replicon luciferase signal, primary screen, HCV replication inhibitor project, Huh7 cells, luciferase reporter (AID 1109).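 Further: huh7 hepatoma cells harbouring a luciferase neomycin HCV replicon reporter; luciferase luminescence as measure of HCV replicon replication; test concentration not given here.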 Conditions: 48 h, higher = more signal. A general note: In antiviral work, replicon cells carry a viral genome segment that copies itself.
Assay [3] has as its target Left-right determination factor 2 (Homo sapiens) (UniProt O00292). Description: LEFTY2 binders on small-molecule microarrays, primary screen, biochemical, small-molecule microarray, 635 nm fluorescence scan (AID 1110). Conditions: LEFTY2 binding, higher = more signal.
Assay [4] addresses Calmodulin-1 (Homo sapiens) (UniProt P0DP23). Description: CALM1 binders on microarrays, EGTA buffer, profiling panel, biochemical, small-molecule microarray, Cy5-labelled CALM1 (AID 1111).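 Further: labelled calmodulin applied in Tris saline Tween buffer holding calcium plus EGTA and DTT.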 Conditions: Cy5-CALM1 binding fluorescence, higher = more signal.
For assay [5] the target is unchanged. Description: calcium-bound CALM1 binders on microarrays, profiling panel, artefact control for SMM control-protein annotation, biochemical, small-molecule microarray, Cy5-labelled CALM1, plus calcium (AID 1112).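 Further: score merges spot fluorescence with signal to noise from triplicate slides.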 Conditions: Cy5-CALM1 binding fluorescence, higher = more signal.
Assay [6] is described as follows: small-molecule microarray binders of probe aWnt5a, primary screen, biochemical, biotinylated probe, 635/667 nm fluorescence (AID 1113).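 Further: score merges 667 nm fluorescence intensity with signal-to-noise per printed feature.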 Particulars: higher = more signal.
The nature of assay [7]: small-molecule microarray binders of probe aShh, primary screen, biochemical, biotinylated probe, 635/667 nm fluorescence (AID 1114).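 Further: probe is biotin-labelled aShh protein from a stem cell growth factor screen; measures binding of labelled protein to compounds printed on the slide; score merges feature fluorescence at 667 nm with signal-to-noise.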 Conditions: higher = more signal.
Assay [8] can be described thus: small-molecule microarray binders of probe aNog, primary screen, biochemical, biotinylated probe, 635/667 nm fluorescence (AID 1115).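 Further: probe is biotinylated aNog protein used at 0.15 µg/mL for 1 h at 4 C; z-score combines 667 nm fluorescence of each spot with its signal to noise.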 Particulars: higher = more signal.
Assay [9] addresses Torsin-1A-interacting protein 1 (Homo sapiens) (UniProt Q5JTV8). Description: LAP1 binders from COS7 cell lysate, primary screen, small-molecule microarray, 635/667 nm fluorescence (AID 1116). Particulars: COS7-hLAP1 lysate binding, 635 nm fluorescence, higher = more signal.
Assay [10] deals with Alpha-bungarotoxin (Bungarus multicinctus) (UniProt P60615). Description: alpha-bungarotoxin binders on microarray, profiling panel, artefact control for SMM control protein annotation, biochemical, small-molecule microarray, Alexa647 label, 635/667 nm fluorescence (AID 1117). Conditions: alpha-BTX-A647 binding fluorescence, higher = more signal.
Sequence of Alpha-bungarotoxin (Bungarus multicinctus) (P60615 whole entry, looked up): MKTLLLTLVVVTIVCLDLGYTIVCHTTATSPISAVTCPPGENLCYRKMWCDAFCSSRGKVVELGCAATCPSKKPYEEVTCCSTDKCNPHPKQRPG

Sequence of Torsin-1A-interacting protein 1 (Homo sapiens) (Q5JTV8 whole entry, looked up): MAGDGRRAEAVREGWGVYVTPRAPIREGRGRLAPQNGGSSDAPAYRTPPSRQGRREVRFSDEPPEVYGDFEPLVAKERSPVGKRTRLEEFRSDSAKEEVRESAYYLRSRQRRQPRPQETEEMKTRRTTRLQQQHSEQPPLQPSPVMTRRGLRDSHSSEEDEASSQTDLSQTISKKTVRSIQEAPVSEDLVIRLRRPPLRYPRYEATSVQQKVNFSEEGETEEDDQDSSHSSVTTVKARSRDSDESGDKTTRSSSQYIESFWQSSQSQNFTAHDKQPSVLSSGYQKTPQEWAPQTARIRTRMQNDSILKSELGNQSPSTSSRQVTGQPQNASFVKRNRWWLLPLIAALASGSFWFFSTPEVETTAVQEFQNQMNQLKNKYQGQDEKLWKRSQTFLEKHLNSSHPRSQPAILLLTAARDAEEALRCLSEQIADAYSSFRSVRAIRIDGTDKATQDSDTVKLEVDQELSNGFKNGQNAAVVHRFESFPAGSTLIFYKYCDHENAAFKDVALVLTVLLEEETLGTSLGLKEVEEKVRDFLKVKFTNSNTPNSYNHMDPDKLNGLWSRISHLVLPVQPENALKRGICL
Sequence of Left-right determination factor 2 (Homo sapiens) (O00292 whole entry, looked up): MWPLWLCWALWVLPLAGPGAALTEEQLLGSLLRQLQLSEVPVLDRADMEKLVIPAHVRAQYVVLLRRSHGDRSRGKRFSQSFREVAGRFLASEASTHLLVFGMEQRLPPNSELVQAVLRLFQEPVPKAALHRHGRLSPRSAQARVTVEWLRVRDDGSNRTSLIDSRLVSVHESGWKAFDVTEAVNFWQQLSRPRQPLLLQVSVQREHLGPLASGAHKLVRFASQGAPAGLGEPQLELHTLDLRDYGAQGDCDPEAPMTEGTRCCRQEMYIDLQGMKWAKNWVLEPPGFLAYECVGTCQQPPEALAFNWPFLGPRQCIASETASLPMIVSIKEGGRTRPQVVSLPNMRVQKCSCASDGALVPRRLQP

Regarding `N#Cc1ccc(NN2C(C(O)c3cc(C(F)(F)F)cc(C(F)(F)F)c3)C=CC3C(=O)N(c4ccccc4)C(=O)C32)cc1` (stereo not given), the composite z-score was 1.39 in assay [1]; 0.224 in assay [3]; 2.44 in [4]; 0.892 in [5]; -0.0009 in assay [6]; 0.0326 in [7]. In addition, the composite z-score in assay [8] was -0.753; in assay [9] it was 1.73; in assay [10], 0.692. The z-score in assay [2] is -1.99.

For `CC(C)(C)N1C(=O)[C@H]2[C@H]3[C@H](O)[C@H](O)CC(=NO[C@@H]4O[C@H](CO)[C@@H](O)[C@H](O)[C@H]4O)[C@@H]3CC[C@H]2C1=O`, the composite z-score in assay [1] is 0.964; in assay [3] it was 0.761; in assay [4], -0.448; in [5] it was -1.36; in [6], -0.0115; in [7], 0.111. Moreover, the composite z-score in [8] is -0.0144; in assay [9] it was 0; in assay [10] it was 1.28. In [2], the z-score was -0.105.

`C[C@@H]1C=CCC(=O)OC[C@H](C)C(=O)N2CCC[C@H]2C(=O)OC1`: the composite z-score in assay [1] is 0.685; in assay [3], 0.851; in [4], -0.725; in assay [5], -1.26; in assay [6], -0.22; in assay [7], 0.0188. Moreover, the composite z-score in [8] was 0.0419; in assay [9] it was 0.96; in assay [10] it was -0.285. For the same compound, the z-score in [2] was -1.06.

On to `CC(C)=CCCC(C)=CCON=C1[C@H]2CCn3c(=O)n(C)c(=O)n3[C@H]2[C@H](O)[C@@H]2O[C@H]12`, for which the composite z-score was 1.32 in assay [1]; 0.692 in [3]; -0.257 in assay [4]; -0.845 in [5]; 0.188 in assay [6]; 0.131 in assay [7]. The composite z-score was -0.0146 in assay [8], 1.2 in assay [9] and -0.0134 in [10]. The z-score in assay [2] was -0.621.

As to `COCCCNC(=O)[C@]1(CCC(=O)OC(C)(C)C)N=C(c2ccc(OCCCO)cc2)O[C@@H]1c1ccccc1N=[N+]=[N-]`, the composite z-score in [1] turned out to be 1.45; in assay [3], 0.197; in assay [4], 1.88; in assay [5] it was 0.671; in [6], 0.183; in [7], 0.0948. Moreover, the composite z-score came to 1.56 in assay [8], 1.21 in assay [9] and 1.64 in assay [10]. Besides, the z-score in [2] turned out to be 0.971.

With `C[C@H](c1ccccc1)N1C(=O)[C@H]2[C@H]3[C@H](O)[C@H](O)CC(=O)[C@@H]3CC[C@H]2C1=O`, the composite z-score was -0.81 in [1]; 0.417 in [3]; -0.229 in assay [4]; -0.465 in assay [5]; -0.0495 in assay [6]; -0.237 in assay [7]. For the same compound, the results for the composite z-score in assay [8], in assay [9] and in [10] were 0.0638, -0.0506 and 0.3, respectively. Also, the z-score in assay [2] was -1.22.

As for `CO[C@H]1COC(=O)[C@H](C)NC(=O)[C@@H](C)COC(=O)CC=C[C@@H]1C`, the composite z-score in assay [1] is -0.0574; in assay [3], 0.348; in assay [4] it was -0.239; in assay [5], -0.514; in assay [6], 0.0502; in assay [7], 0.432. Further, the values for the composite z-score in assay [8], in assay [9] and in assay [10] were 0.131, 0.687 and 0.53, respectively. The same compound yielded a z-score in [2] of -0.504.

In the case of `O=C1c2ccccc2[C@@]2(Cc3ccccc3N(C3CC3)C2=O)[C@H](c2ccc(CO)cc2)N1Cc1ccccc1C(F)(F)F`, the composite z-score is 0.223 in assay [1]; -1.18 in [3]; -0.48 in assay [4]; -0.382 in assay [5]; -0.154 in assay [6]; 0.0545 in assay [7]. Also, the composite z-score in assay [8] is -0.23; in [9], 0.188; in assay [10], -1.37. In assay [2], this compound returned a z-score of -2.39.

Take `O=C1[C@H]2[C@H]3[C@H](O)[C@H](O)CC(=NO[C@@H]4O[C@H](CO)[C@@H](O)[C@H](O)[C@H]4O)[C@H]3CC[C@H]2C(=O)N1Cc1ccccc1`: the composite z-score in [1] was 0.386; in assay [3], 0.652; in [4], -0.058; in assay [5] it was -0.534; in assay [6] it was 0.0044; in assay [7], -0.209. Also, the composite z-score in assay [8] turned out to be 0.124; in assay [9] it was 0.135; in assay [10], 0.784. The z-score in assay [2] came to 0.322.

On to `O=C1CCCC2OC12C(O)CCc1ccccc1` (stereo not given), for which the composite z-score in assay [1] is -0.118; in assay [3] it was 0.585; in assay [4], -0.429; in assay [5], -0.552; in assay [6], 0.0516; in assay [7], -0.206. The composite z-score in [8] is -0.175; in assay [9] it was 0.0788; in [10], 0.176. The compound also came in with a z-score in assay [2] of -0.862.

Regarding `CCOC(=O)C1=CC[C@H]2C(=O)N(CC)C(=O)[C@@H]12`, the composite z-score in assay [1] was 1.19; in [3], 0.444; in [4], -0.322; in assay [5], -0.485; in [6] it was -0.0236; in [7], 0.329. Also, the composite z-score was -0.0184 in [8], 0.184 in [9] and 0.431 in assay [10]. Further, the z-score in assay [2] was -2.13.

`COC(=O)CC1OC1[C@H](C)[C@@H](OC)C(C)C` (stereo not given in full): the composite z-score in [1] was -0.792; in assay [3] it was 0.389; in assay [4] it was -0.723; in assay [5] it was -1.26; in [6], -0.1; in assay [7], -0.147. Besides, the values for the composite z-score in assay [8], in assay [9] and in [10] were -0.487, 0.601 and 0.93, respectively. In [2], the z-score was -0.0397.
